Reference: PubChem BioAssay (NCATS)
Values joined by “and” are separate entries in the source; they are usually repeats but may differ in a detail not shown here. Identical values can stand only once. Results filed as inconclusive are left out. Active and inactive are the calls of the source. Calls come from the whole dose curve; as a rule, active = well fitted curve in the direction sought with a large enough effect; inconclusive = small, poorly fitted or top-dose-only effect, or another doubt; inactive = no such curve, though single readings can be large; an effect the other way counts as inactive or inconclusive.

Tests used:
[1] = Primary qHTS for inhibitors of nuclear receptor binding SET domain protein 2 (NSD2) in an isogenic RCH-ACV NSD2 p.E1099K mutant (9B) (AID 1645876)
[2] = Primary qHTS for inhibitors of nuclear receptor binding SET domain protein 2 (NSD2) in an RCH-ACV wild type WT cells (2C) (AID 1645877)
Note: nearly all actives have a fitted effect of over 70% in size.
Potency is the fitted concentration of half-maximal effect.

C[C@@H]1O[C@@H](O[C@H]2[C@H](OC(=O)[C@]34CCC(C)(C)C[C@H]3C3=CCC5[C@@]6(C)C[C@H](O)[C@H](O[C@@H]7O[C@H](CO)[C@@H](O)[C@H](O)[C@H]7O)[C@](CO)(C(=O)O)C6CC[C@@]5(C)[C@]3(C)C[C@H]4O)OC[C@H](O)[C@@H]2O)[C@H](O)[C@H](O)[C@H]1O[C@@H]1OC[C@@H](O)[C@H](O[C@@H]2OC[C@](O)(CO)[C@H]2O)[C@H]1O (some centres not stated)
Potency [1]: 0.772 µM (active) | Potency [2]: 0.547 µM (active)

COc1ccc(-c2ccccc2)cc1NS(=O)(=O)c1cc(Cl)cc(Cl)c1O
Potency [1]: inactive | Potency [2]: inactive

CC(=O)O[C@@H]1CC[C@@]2(C)C(CC[C@]3(C)C2[C@H](O)C=C2[C@H]4[C@@H](C)[C@H](C)CC[C@]4(C)CC[C@]23C)[C@@]1(C)C(=O)O (some centres not stated)
Potency [1]: inactive | Potency [2]: inactive

Nc1nc(Cl)nc2c1ncn2C1OC(CO)C(O)C1F (configuration not stated)
Potency [1]: 0.0092 µM (active) | Potency [2]: 0.0082 µM (active)

CO[C@@H]1CC(OC2CCC3(C)C(CCC45CCC(C6=CC(=O)OC6)C(C)(CCC43)C5=O)C2)O[C@H](C)[C@@H]1O[C@@H]1O[C@H](CO[C@@H]2O[C@H](CO)[C@@H](O)[C@H](O)[C@H]2O)[C@@H](O)[C@H](O)[C@H]1O (some centres not stated)
Potency [1]: 1.73 µM (active) | Potency [2]: 3.46 µM (active)

C[C@H]1CC[C@@]2(OC1)O[C@H]1CC3[C@@H]4CC[C@@H]5C[C@@H](O[C@@H]6O[C@H](CO)[C@@H](O[C@@H]7O[C@@H](C)[C@H](O)[C@@H](O)[C@H]7O)[C@H](O)[C@H]6O[C@@H]6O[C@H](CO)[C@@H](O)[C@H](O)[C@H]6O)CC[C@]5(C)C4CC[C@]3(C)[C@H]1[C@@H]2C (some centres not stated)
Potency [1]: 3.88 µM (active) | Potency [2]: 3.88 µM (active)

CCC(C)C(=O)O[C@H]1[C@@H](OC(=O)c2ccoc2)C[C@](C)(O)[C@]23OC(C)(C)[C@H](C[C@H](OC(=O)c4ccoc4)[C@]12COC(C)=O)[C@H]3OC(C)=O (some centres not stated)
Potency [1]: inactive | Potency [2]: inactive

Cc1nc(NC(=O)N2CCC[C@H]2C(N)=O)sc1-c1ccnc(C(C)(C)C(F)(F)F)c1
Potency [1]: 1.63 µM (active) and 2.63 µM (active) | Potency [2]: 1.63 µM (active) and 2.95 µM (active)

Cc1cc(C(=O)Nc2cc(Oc3ccc4nc(NC(=O)C5CC5)cn4n3)ccc2C)n(C)n1
Potency [1]: 13.2 µM (active) | Potency [2]: 9.34 µM (active)

COC1CC(O[C@H]2CC[C@]3(C)C4CC[C@]5(C)C(C6=CC(=O)OC6)=CCC56OC46CC[C@@H]3C2)OC(C)C1O[C@@H]1O[C@H](CO[C@@H]2O[C@H](CO)[C@@H](O)[C@H](O)[C@H]2O)[C@@H](O)[C@H](O)[C@H]1O (some centres not stated)
Potency [1]: 1.54 µM (active) | Potency [2]: 2.75 µM (active)

Cn1ncc2cc(-c3cnc(N)c(Cl)c3N3CCC4(CCNC4=O)CC3)ccc21
Potency [1]: 2.05 µM (active) and 3.72 µM (active) | Potency [2]: 0.0934 µM (active)

Cc1ccc(-c2c(C(=O)CCl)n(CCCO)c3ncnc(N)c23)cc1
Potency [1]: 20.5 µM (active) | Potency [2]: 23 µM (active)

Nc1ncnc2c1nc(Cl)n2C1OC2COP(=O)(O)OC2C1O (configuration not stated)
Potency [1]: 2.05 µM (active) | Potency [2]: 2.9 µM (active)

N#Cc1ccnc(Nc2cc(C3CCN(C4COC4)CC3)cc(N3CCC(F)(F)C3)n2)c1
Potency [1]: 2.91 µM (active) and 934 nM (active) | Potency [2]: 2.59 µM (active) and 525 nM (active)

Cc1cc2c(cc1N1C(=O)c3cccc4c(CCCO)ccc(c34)C1=O)n(C)c(=O)n2C
Potency [1]: 0.858 µM (active) | Potency [2]: 0.608 µM (active)

CC(/C=C/C(=O)NO)=C\[C@@H](C)C(=O)c1ccc(N(C)C)cc1
Potency [1]: 183 nM (active) and 1.05 µM (active) | Potency [2]: 183 nM (active) and 934 nM (active)

Cn1cc(-c2cnn3c(N)c(Br)c(C4CCCNC4)nc23)cn1 (configuration not stated)
Potency [1]: 1.18 µM (active) | Potency [2]: 1.05 µM (active)

N[C@@H]1c2cccnc2[C@H](OC(=O)N2CCC(n3c(=O)[nH]c4ncccc43)CC2)CC[C@H]1c1cccc(F)c1F
Potency [1]: inactive | Potency [2]: inactive

C=C1C(=O)O[C@@H]2/C=C(/C)[C@@H](OC(C)=O)C/C=C(\C)C[C@@H](OC(=O)/C(=C/CO)CO)[C@@H]12
Potency [1]: 7.09 µM (active) | Potency [2]: 3.17 µM (active)

C/C1=C\CCC2=CC(OC2=O)C(C)(C)/C=C/C1=O (configuration not stated)
Potency [1]: 6.49 µM (active) | Potency [2]: 2.9 µM (active)

C=C1C(=O)O[C@@H]2C[C@@]3(C)C[C@@H](O)C[C@H](C)C3=C[C@H]12
Potency [1]: 7.28 µM (active) | Potency [2]: 5.15 µM (active)
